Results as given in PubChem BioAssay AID492960 (National Center for Advancing Translational Sciences (NCATS), 2010).
Inconclusive results are not listed. Entries that show only a call come without a potency. Activity calls are given as the source filed them. The call rests on the fitted dose curve; in most records, active means well fitted curve in the direction sought with a large enough effect; inconclusive means small, poorly fitted or top-dose-only effect, or effect the other way, or another doubt; inactive means no such curve, though single readings can be large or run the other way.

Experiment: Secondary Assay for lipid storage modulators: HepG2 cell LDSA assay for probe SAR
Conditions: HepG2 lipid droplet BODIPY, laser-scanning cytometry, 18-24 h; series mostly up to 46.1 µM
Excerpt: NIH Molecular Libraries Probe Production Centers Network [MLPCN] NIH Chemical Genomics Center [NCGC] MLPCN Grant: 1 R03 MH085686-01 Assay Submitter (PI): Beller, Mathias; Max-Planck-Institut fur Biophysikalische Chemie NCGC Assay Overview: Storing lipids as a reservoir for energy or the anabolism of elementary metabolites is a common feature of probably all cells and is conserved from bacteria to humans. The universal cellular lipid storage organelle is the so-called lipid storage droplet (LD). Although ubiquitous, LDs share a simple structure composed of a hydrophobic core that harbors the storage lipids, which is shielded by a droplet-specific phospholipid monolayer to which proteins are attached. The current model of LD biogenesis involves an incorporation of the lipid core into the membrane leaflets of the endoplasmic reticulum (ER) followed by a subsequent budding-like maturation of a LD, which ultimately pinches off. Once released, LD volume can increase by localized lipogenesis or fusion of existing droplet. Storage lipids are re-mobilized enzymatically by lipase activity. Lipase regulation in the adipocyte is heavily studied and involves multiple components including catecholamine signaling, the LD-associated proteins Perilipin and comparative gene identification (CGI-58) and at least two lipases named hormone sensitive lipase (HSL) and adipocyte triglyceride lipase (ATGL). LD regulation outside of the adipocyte is poorly understood and only few components are known. However, there is an urgent need to learn more about ectopic fat depots as mislocalized storage of lipids, for example in the liver or muscle, is an eminent health problem associated with insulin resistance or the metabolic syndrome.
NCGC Assay Protocol Summary: The assay was performed with HepG2 cells, using an oleic acid feeding protocol similar to the S3 assay. We dispensed 4 uL of cells to give 700 cells/well into Greiner bio-one 1,536-well plates (black walled, clear bottom). Triacsin C (Sigma-Aldrich T-4540), an inhibitor of long-chain fatty acyl CoA synthetase that blocks synthesis of triglycerides, was used as a positive control for lipid under-storage using a final concentration of 20 uM. The orexin antagonist, SB408124 - previously identified to stimulate lipid over-storage, was used as a positive control for lipid over-storage using a final concentration of 20 uM. A total of 23 nL of compound solution of different concentrations were transferred to the assay plates using a Kalypsys pin tool equipped with a 1,536-pin array containing 10-nL slotted pins (FP1S10, 0.457-mm diameter, 50.8 mm long; V&P Scientific). One microliter of oleic acid was added (400 uM final concentration), and the plate was lidded with stainless steel rubber gasket lined lids containing pinholes. After 18-24 h incubation at […] and 95% humidity, 4 uL of the dyes BODIPY 493/503 (Molecular Probes) and the Cell Tracker Red CMTPX dye (Molecular Probes) were added to the wells to stain lipid droplets and enumerate cell number, respectively. Fluorescence was detected by excitation of the fluorophores with a 488-nm laser on an Acumen Explorer (TTP Lab Tech). The total intensity in channel 2 (500-530 nm) reflected lipid droplet accumulation. Cells were detected using channel 3 (575-640 nm) with 5-um width and 100-um depth filters. The ratio of the number of objects in PMT channel 2 over the number of objects in PMT channel 3 was also calculated. Percent activity was computed relative to an internal control (100% inhibited lipid droplet deposition due to the presence of 20 uM Triacsin C), which was added to 32 wells/plate.

Structure (SMILES) | Potency
COc1nc(-c2ccc3c(c2)OCO3)n(-c2ccc(NC(=O)CSc3ccccc3)cc2)n1 | inactive
CCOc1ccc(NC(=O)NC2(C(=O)N3CCCCC3)CCCCC2)cc1 | inactive
CCOc1ccc(CCNC(=O)c2cccs2)cc1OCC | inactive
O=C(c1cc2sccc2n1Cc1ccccc1)N(CCc1ccc(O)c(O)c1)Cc1ccccc1 | inactive
Cc1csc(NC(=O)CSc2ncc(-c3ccccc3)n2Cc2ccco2)n1 | inactive
O=C(NC1CCCc2c1cnn2-c1ccc(F)cc1F)c1ccc(C2(C(F)(F)F)N=N2)cc1 (stereo not given) | inactive
CCOc1ccc(CCNC(=O)c2cc3c(s2)CCC3)cc1OCC | inactive
CCOc1ccc(CCNC(=O)c2cc3ccccc3n2C)cc1OCC | inactive
CC1(C)CCC(c2ccc(Cl)cc2)=C(CN2CCN(c3ccc(C(=O)NS(=O)(=O)c4ccc(N[C@H](CCN5CCOCC5)CSc5ccccc5)c(S(=O)(=O)C(F)(F)F)c4)cc3)CC2)C1 | inactive
CCOc1ccc(CCNC(=O)c2cccc(C(=O)c3ccccc3)c2)cc1OCC | inactive
O=C(NC1CCCc2c1cnn2-c1ccc(F)cc1F)c1ccc2cc[nH]c2c1 (stereo not given) | inactive
CCOC(=O)C1CCN(C(=O)C2(NC(=O)Nc3ccccc3Cl)CCC2)CC1 | inactive
C[C@@H](NCCCc1cccc(C(F)(F)F)c1)c1cccc2ccccc12 | inactive
CCn1c(C(=O)NCCc2ccc(OC)cc2)cc2sccc21 | inactive
O=C(O)c1cccc(-c2noc(-c3ccccc3F)n2)c1 | inactive
CCn1c(C(=O)NCCc2ccc(OC)c(OC)c2)cc2sccc21 | inactive
CN(C)CC(=O)NC1CCCc2c1cnn2-c1ccc(F)cc1F (stereo not given) | inactive
CCOc1ccc(CCNC(=O)c2cc3sccc3n2Cc2cccnc2)cc1OCC | inactive
CCOc1ccc(CCNC(=O)c2ccc(C3(C(F)(F)F)N=N3)cc2)cc1OCC | inactive
CCOc1ccc(CCNC(C)=O)cc1OCC | inactive

Structure (SMILES) | Potency
O=C(NC1CCCc2c1cnn2-c1ccc(F)cc1F)C1CCCCC1 (stereo not given) | inactive
CCOC(=O)C1CCN(C(=O)C2(NC(=O)Nc3ccccc3Cl)CCCCC2)CC1 | inactive
CCOc1ccc(CCNC(=O)c2cc3ccccc3o2)cc1OCC | inactive
CCn1c(C(=O)NCCc2ccc(OC)c(OC)c2)cc2sc(Cl)cc21 | inactive
O=C(NC1CCCc2c1cnn2-c1ccc(F)cc1F)C1CCCCN1 (stereo not given) | inactive
CCOc1ccc(CCNC(=O)c2cc3sccc3n2C)cc1OCC | 25 µM (active)
O=C(O)CCc1ccc(NCc2cccc(Oc3ccccc3)c2)cc1 | inactive
CCOc1ccc(CCNC(=O)c2cc3sccc3n2CC=C(C)C)cc1OCC | inactive
CCOc1ccc(CCNC(=O)c2cc3sccc3n2Cc2ccc(Cl)c(F)c2)cc1OCC | inactive
CCOc1ccc(CCNC(=O)C2CCCCC2)cc1OCC | inactive
CCOc1ccc(CCNC(=O)c2cc3sccc3n2Cc2ccccc2)cc1OCC | 14.1 µM (active)
CCOc1ccc(CCNC(=O)C2=C(C)OCCO2)cc1OCC | inactive
O=C(NC1CCCc2c1cnn2-c1cc(F)cc(F)c1)c1cccc2nccnc12 (stereo not given) | inactive
COc1ccc(CCNC(=O)c2cc3sccc3n2Cc2ccc(Cl)cc2)cc1OC | inactive
CCOC(=O)C1CCN(C(=O)C2(NC(=O)Nc3ccccc3Cl)CC2)CC1 | inactive
O=C(NC1CCCc2c1cnn2-c1ccc(F)cc1F)c1cnon1 (stereo not given) | inactive
O=C(NC1CCCCC1)NC1(C(=O)N2CCCC2)CCCCC1 | inactive
O=C(NC1CCCc2c1cnn2-c1ccc(F)cc1F)C1CC1 (stereo not given) | inactive
CCOc1ccc(CCNC(=O)c2cc3sccc3n2Cc2ccc(OC(F)F)cc2)cc1OCC | inactive
Cc1ccc(-c2cnc(SCC(=O)Nc3nc(C)cs3)n2Cc2ccco2)cc1 | inactive
